According to PubChem BioAssay AID463173 (ICCB-Longwood Screening Facility, Harvard Medical School, 2010):
Among all 52,000 compounds or so, about 4,300 (8.3%) were called active. No stated cut-off is given here; in the data, active means survival mostly below about 52% (no sharp cut-off); inactive means mostly above about 56%. Shown is part of a subset that was picked to be rich in actives.

test system: DeltatarO mutant; assay: growth inhibition of S. aureus wild type versus tarO mutant, primary screen, teichoic acid synthesis inhibitors, RN4220, OD600 (AID 463173); conditions: OD600, 18 h, hits give low values, screened at 18.75 µg/mL (by protocol)

Row | SMILES | survival
1 | CC(=O)Nc1cc2c(cc1C(=O)c1ccccc1)OCCO2 | 108% (inactive)
2 | COc1ccc(Cn2cc(C(=O)c3ccc(C)cc3)c(=O)c3cc(OC)c(OC)cc32)cc1 | 93% (inactive)
3 | O=C(OCC(=O)N1CCc2ccccc21)c1ccccc1 | 92% (inactive)
4 | COc1ccc(C(=O)N(Cc2ccco2)Cc2ccc(C)o2)cc1 | 71% (inactive)
5 | CCN(CC)c1ccc2cc(C(=O)Nc3cccc(OC)c3)c(=O)oc2c1 | 75% (inactive)
6 | O=C(Cn1ncc2c([nH]c3ccccc32)c1=O)NCc1cccc(Cl)c1 | 20% (active)
7 | CCCCn1c(CNC(=O)C23CC4CC(CC(C4)C2)C3)nnc1SCC(=O)Nc1ccc(F)cc1 | 54% (active)
8 | COc1ccc(C(=O)Nc2ccc(-c3nnc4n3CCCCC4)cc2)cc1 | 0% (active)
9 | CC(C(=O)NCCSCc1cccc(Cl)c1)N(c1ccccc1)S(C)(=O)=O (stereo not drawn) | 61% (inactive)
10 | CCCCOc1ccc(C2C(C(=O)Nc3ccccc3OC)=C(C)Nc3nnnn32)cc1OC (stereo not drawn) | 85% (inactive)
11 | Cc1cc(C)c2oc(-c3ccc(NC(=O)COc4ccccc4C)cc3)nc2c1 | 67% (inactive)
12 | O=C(Cn1ccn(-c2cccc(Cl)c2)c(=O)c1=O)c1ccc(F)cc1 | 59% (inactive)
13 | CC(C)OCCCN1C(=O)c2[nH]nc(-c3ccccc3O)c2C1c1cccc(OCc2ccccc2)c1 (stereo not drawn) | 49% (inactive)
14 | CCc1nc2sc3c(N4CCCCC4)ncnc3c2c2c1CCCC2 | 175% (inactive)
15 | COCCN1C(=O)c2[nH]nc(-c3cc(C)ccc3O)c2C1c1ccc(C(C)C)cc1 (stereo not drawn) | 1% (active)
16 | CC(C(=O)Nc1ccc(OC(F)(F)F)cc1)N1Cc2ccccc2C1=O (stereo not drawn) | 20% (active)
17 | CCCCOc1ccc(C(=O)NCCc2sc(-c3ccc(OC)c(OC)c3)nc2C)cc1 | 72% (inactive)
18 | O=C(Cn1cc(C(=O)c2ccco2)c2ccccc21)Nc1ccccc1Cl | 80% (inactive)
19 | CCOc1ccc(NC(=O)C(CC(C)C)N2Cc3ccccc3C2=O)cc1 (stereo not drawn) | 130% (inactive)
20 | Cc1nn2c(=O)cc(COC(=O)c3ccc(NC(=O)COc4ccc(C)c(C)c4)cc3)nc2s1 | 116% (inactive)
21 | Cc1ccc(C)c(NC(=O)C(Cc2ccccc2)n2cccc2)c1 (stereo not drawn) | 107% (inactive)
22 | Cc1ccc(-n2c(=O)c3c4c(sc3n(CC(=O)Nc3cccc(Cl)c3)c2=O)CCCCC4)cc1C | 105% (active)

Row | SMILES | survival
23 | Cc1ccc(C(=O)Nc2sc3c(c2C(=O)NCc2ccco2)CCC(C(C)(C)C)C3)cc1 (stereo not drawn) | 64% (inactive)
24 | COc1cccc(CNC(=O)c2nnn(CC(=O)Nc3cc(Cl)ccc3C)c2N)c1 | 25% (active)
25 | CC(C)c1ccc(NC(=O)CSc2ncnc3c2sc2ccccc23)cc1 | 70% (inactive)
26 | COc1ccc2c(CNCCc3cccs3)c(C(=O)O)n(Cc3ccccc3C)c2c1 | 94% (inactive)
27 | Cc1ccc(OCCCCn2c(-c3ccc(Cl)cc3)nc3ccccc3c2=O)cc1 | 68% (inactive)
28 | CCOC(=O)c1cc(OC(=O)c2cccc(F)c2)n(-c2ccccc2)n1 | 61% (inactive)
29 | COc1cc(CNCCSc2nnnn2C)ccc1OCc1c(F)cccc1Cl | 58% (inactive)
30 | COCCn1c(=N)c(C(=O)NCc2ccco2)cc2c(=O)n3cc(C)ccc3nc21 | 69% (inactive)
31 | CCOC(=O)CCn1nc(C)c2c(C)n(-c3ccccc3)nc2c1=O | 87% (inactive)
32 | CCN1CCOC(=O)C1CC(=O)Nc1ccc(C(C)=O)cc1 (stereo not drawn) | 59% (inactive)
33 | CC(C)CCNC(=O)c1ccc2c(c1)N(Cc1cccc(Cl)c1)C(=O)c1ccccc1S2 | 83% (inactive)
34 | CCOC(=O)c1ccc(N2C(=O)c3n[nH]c(-c4cccs4)c3C2c2cccc(OC)c2)cc1 (stereo not drawn) | 97% (inactive)
35 | COc1ccc(Nc2ncnc3sc4c(c23)CCCC4)cc1 | 69% (inactive)
36 | Cc1ccc(-n2c3nc(=O)[nH]c(=O)c-3cc3c(C)nn(-c4ccccc4)c32)cc1Cl | 85% (inactive)
37 | COc1ccc(Cc2nnc(SCC(N)=O)o2)cc1 | 76% (inactive)
38 | COc1cc(Cl)c(NC(=O)c2cc(S(=O)(=O)N3CCCCC3)c[nH]2)c(OC)c1 | 119% (inactive)
39 | CCc1ccc(S(=O)(=O)Nc2cc3c(cc2C)n(C)c(=O)c(=O)n3C)cc1 | 64% (inactive)
40 | O=C(Nc1cccc(-c2nc3ccccc3o2)c1)c1cccc2c(Cl)cccc12 | 46% (inactive)
41 | CCOc1ccc(NC(=O)CSc2nc3nc(C)c(Cc4ccccc4)c(C)n3n2)cc1 | 89% (inactive)
42 | Cc1oc2ncnc(N3CCCCC3)c2c1C(=O)N1CCN(c2cccc(C(F)(F)F)c2)CC1 | 66% (inactive)
43 | Cn1c(=O)c(=O)n(C)c2cc(N3CCOCC3)c(NS(=O)(=O)c3ccc(F)c(Cl)c3)cc21 | 67% (inactive)
44 | CCn1c(SCc2ccccc2)nnc1-c1cccnc1 | 75% (inactive)

Row | SMILES | survival
45 | CCCCCN1N=C(C)CC1=O | 39% (active)
46 | Cc1ccc(NC(=O)c2cnc3sc(N4CCOCC4)nn3c2=O)cc1N(C)C | 80% (inactive)
47 | Cc1ccc(S(=O)(=O)Nc2cccc(-c3ccc(N4CCCCC4)nn3)c2)s1 | 76% (inactive)
48 | Oc1c(C(c2cccc(Cl)c2)N2CCOCC2)sc2nc(-c3ccco3)nn12 (stereo not drawn) | 84% (inactive)
49 | CCCCN(CC)c1ncnc2c1sc1nc(N3CCOCC3)c3c(c12)CCCC3 | 35% (active)
50 | COCCCNC(=O)C(=O)NCC(c1ccc2c(c1)OCO2)N1CCOCC1 (stereo not drawn) | 95% (inactive)
51 | Cc1ccc2nc(Cl)c3cc(C(=O)N(C)C4CCCCC4)sc3c2c1 | 46% (inactive)
52 | Cn1cc(C(c2ccccc2)c2ccc(Cl)s2)c2ccccc21 (stereo not drawn) | 102% (inactive)
53 | COc1ccc(-c2cc(C(=O)NCCc3ccc(Cl)cc3)[nH]n2)cc1 | 72% (inactive)
54 | O=C(C1CC1)N1c2ccccc2Sc2ccccc21 | 73% (inactive)
55 | Cc1sc2ncn(CC(=O)N3CCN(c4ccc(F)cc4)CC3)c(=O)c2c1S(=O)(=O)N1CCC(C)CC1 | 75% (inactive)
56 | Cc1ccc(S(=O)(=O)NCc2nc(-c3cccc(C)c3)no2)cc1 | 100% (inactive)
57 | O=C(Cc1csc2ccccc12)NCc1cccc(Br)c1 | 84% (inactive)
58 | O=C(/C=C/c1cn(CC(O)CN2CCc3ccccc32)c2ccccc12)c1ccc(Br)cc1 (stereo not drawn) | 68% (inactive)
59 | Cc1oc(-c2ccc(C(=O)NCCc3ccc(Cl)cc3)cc2)nc1CSc1ccccc1 | 83% (inactive)
60 | CCc1nnc(NC(=O)c2c(O)c3ccccc3n(C)c2=O)s1 | -1% (active)
61 | CCc1ccc(NC(=O)CSc2ccc(-c3sc(-c4ccccc4)nc3C)nn2)cc1 | 38% (inactive)
62 | COc1cc(C)ccc1OCCCn1c(-c2ccc(Cl)cc2)nc2ccccc2c1=O | 62% (inactive)
63 | CC(C)(C)NSc1nc2ccccc2s1 | 58% (active)
64 | COc1ccc(Cl)cc1NC(=O)Cn1c(=O)n(Cc2nc(C)no2)c(=O)c2ccccc21 | 83% (inactive)
65 | O=C(CCn1c(=O)c2sccc2n(Cc2ccc(F)cc2)c1=O)NCc1ccc2c(c1)OCO2 | 89% (inactive)
66 | CCC(Sc1nc2cc(OC)c(OC)cc2c2nc(-c3ccccc3)nn12)C(=O)Nc1cccc(C)c1 (stereo not drawn) | 80% (inactive)

Row | SMILES | survival
67 | COC(=O)c1sccc1S(=O)(=O)N(CC(=O)Nc1cc(F)ccc1F)c1ccc(C)c(C)c1 | 128% (inactive)
68 | CCCCOc1ccc(C2(C(=O)O)CCCC2)cc1 | 103% (inactive)
69 | CC1CCCN(CCCNC(=O)Cn2ncc3c([nH]c4ccccc43)c2=O)C1 (stereo not drawn) | 94% (inactive)
70 | COc1ccc(NC(=O)c2sc3nc[nH]c(=O)c3c2C)cc1Cl | 99% (inactive)
71 | Cc1ccc(NC(=O)c2cc(S(=O)(=O)NC3CCCCC3)ccc2F)cc1Cl | -5% (active)
72 | CCCSc1ncc(Cl)c(C(=O)Nc2ccc(S(=O)(=O)Nc3ncccn3)cc2)n1 | 67% (inactive)
73 | O=C1c2ccccc2C(=O)N1c1ncn[nH]1 | 94% (inactive)
74 | CCCCNC(=O)CCCn1c(=O)c2ccccc2n(Cc2c(C)cc(C)cc2C)c1=O | 90% (inactive)
75 | CC(=O)c1ccc(C(=O)N(Cc2cccnc2)c2nc3c(C)c(C)ccc3s2)cc1 | -1% (active)
76 | CCc1nnc2c(NCc3cccc(OC)c3)nc3ccccc3n12 | 89% (inactive)
77 | O=C(c1ccc2c(c1)OCCO2)N(Cc1cccnc1)c1nc2c(F)cc(F)cc2s1 | 88% (inactive)
78 | COC(=O)c1ccc(C(=O)OC)c(NC(=O)c2ccc(-c3ccccc3)s2)c1 | 126% (inactive)
79 | CCOc1ccccc1NC(=O)c1c2c(nc3ccccc13)C(=O)N(C1CCCCC1)C2 | 55% (inactive)
80 | Cc1ccc(S(=O)(=O)c2nc(-c3cccc(C)c3)oc2N2CCCCC2)cc1 | 6% (active)
81 | Nc1nn(-c2ccccc2)nc1NC=O | 95% (inactive)
82 | Cc1ccc(Cc2nc3ccccc3nc2SCC(=O)N2CCN(c3ccccc3F)CC2)cc1 | 49% (inactive)
83 | CC(C)(C)C(=O)OCc1cc(=O)n2nc(C3CCCCC3)sc2n1 | 80% (inactive)
84 | Cc1ccc(-c2nc3ncccc3o2)cc1NC(=O)COc1ccc(C(C)C)cc1 | 6% (active)
85 | CCCCCC(=O)Nc1ccc(NC(=O)c2cc3ccccc3o2)c(OC)c1 | 68% (inactive)
86 | O=C(CCn1c(=O)c2cccn2c2cccnc21)N1CCN(c2cccc(Cl)c2)CC1 | 46% (active)
87 | O=C(O)C1CC(=O)N(CCCN2CCOCC2)C1 (stereo not drawn) | 96% (inactive)
88 | Cc1ccc(-c2nc3ccccc3s2)cc1NC(=O)COc1ccccc1 | 54% (inactive)
